Data on two molecules can be found in ChEMBL document CHEMBL2218924, “A broad activity screen in support of a chemogenomic map for kinase signalling research and drug discovery” (Biochem J, 2013).

Assay [1] addresses T1, Serine/threonine-protein kinase TAO2 (Homo sapiens) (UniProt Q9UL54).
T1 sequence (whole entry): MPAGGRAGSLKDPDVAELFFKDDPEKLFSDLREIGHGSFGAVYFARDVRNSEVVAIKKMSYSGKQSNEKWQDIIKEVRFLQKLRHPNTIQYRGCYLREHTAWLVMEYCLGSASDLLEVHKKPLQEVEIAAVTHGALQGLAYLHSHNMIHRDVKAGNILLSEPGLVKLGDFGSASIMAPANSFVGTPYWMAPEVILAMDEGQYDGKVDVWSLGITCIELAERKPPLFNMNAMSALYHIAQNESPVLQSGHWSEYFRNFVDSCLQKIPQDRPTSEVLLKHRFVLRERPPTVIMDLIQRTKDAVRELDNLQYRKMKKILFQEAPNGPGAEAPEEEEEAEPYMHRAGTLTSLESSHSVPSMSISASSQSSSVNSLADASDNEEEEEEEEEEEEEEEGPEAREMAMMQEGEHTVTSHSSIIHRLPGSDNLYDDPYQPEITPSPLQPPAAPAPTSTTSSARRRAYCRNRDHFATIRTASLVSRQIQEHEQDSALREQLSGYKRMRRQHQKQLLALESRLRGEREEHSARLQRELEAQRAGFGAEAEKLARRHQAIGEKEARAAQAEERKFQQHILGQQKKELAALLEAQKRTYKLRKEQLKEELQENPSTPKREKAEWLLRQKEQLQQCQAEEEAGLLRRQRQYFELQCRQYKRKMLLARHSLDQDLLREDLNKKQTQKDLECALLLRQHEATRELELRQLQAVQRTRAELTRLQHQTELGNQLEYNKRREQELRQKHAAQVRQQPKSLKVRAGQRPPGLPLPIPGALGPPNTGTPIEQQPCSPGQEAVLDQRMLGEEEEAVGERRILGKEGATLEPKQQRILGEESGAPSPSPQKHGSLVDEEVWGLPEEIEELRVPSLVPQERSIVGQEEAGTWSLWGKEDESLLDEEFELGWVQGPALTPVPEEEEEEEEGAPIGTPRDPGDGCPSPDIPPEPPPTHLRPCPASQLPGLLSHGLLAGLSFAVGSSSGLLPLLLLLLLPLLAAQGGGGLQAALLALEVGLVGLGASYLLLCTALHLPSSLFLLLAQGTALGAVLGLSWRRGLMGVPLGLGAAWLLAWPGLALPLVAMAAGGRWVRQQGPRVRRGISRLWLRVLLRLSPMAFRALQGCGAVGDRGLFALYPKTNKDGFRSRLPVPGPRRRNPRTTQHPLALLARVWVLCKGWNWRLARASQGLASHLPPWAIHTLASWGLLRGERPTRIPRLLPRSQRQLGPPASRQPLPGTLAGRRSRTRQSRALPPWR
Particulars: at 1 µM.

Assay [2] has as its target T1, Serine/threonine-protein kinase TAO2 (Homo sapiens). Particulars: at 10 µM.
Assay [3] concerns the target T2, Serine/threonine-protein kinase TAO3 (Homo sapiens) (UniProt Q9H2K8).
T2 sequence (whole entry): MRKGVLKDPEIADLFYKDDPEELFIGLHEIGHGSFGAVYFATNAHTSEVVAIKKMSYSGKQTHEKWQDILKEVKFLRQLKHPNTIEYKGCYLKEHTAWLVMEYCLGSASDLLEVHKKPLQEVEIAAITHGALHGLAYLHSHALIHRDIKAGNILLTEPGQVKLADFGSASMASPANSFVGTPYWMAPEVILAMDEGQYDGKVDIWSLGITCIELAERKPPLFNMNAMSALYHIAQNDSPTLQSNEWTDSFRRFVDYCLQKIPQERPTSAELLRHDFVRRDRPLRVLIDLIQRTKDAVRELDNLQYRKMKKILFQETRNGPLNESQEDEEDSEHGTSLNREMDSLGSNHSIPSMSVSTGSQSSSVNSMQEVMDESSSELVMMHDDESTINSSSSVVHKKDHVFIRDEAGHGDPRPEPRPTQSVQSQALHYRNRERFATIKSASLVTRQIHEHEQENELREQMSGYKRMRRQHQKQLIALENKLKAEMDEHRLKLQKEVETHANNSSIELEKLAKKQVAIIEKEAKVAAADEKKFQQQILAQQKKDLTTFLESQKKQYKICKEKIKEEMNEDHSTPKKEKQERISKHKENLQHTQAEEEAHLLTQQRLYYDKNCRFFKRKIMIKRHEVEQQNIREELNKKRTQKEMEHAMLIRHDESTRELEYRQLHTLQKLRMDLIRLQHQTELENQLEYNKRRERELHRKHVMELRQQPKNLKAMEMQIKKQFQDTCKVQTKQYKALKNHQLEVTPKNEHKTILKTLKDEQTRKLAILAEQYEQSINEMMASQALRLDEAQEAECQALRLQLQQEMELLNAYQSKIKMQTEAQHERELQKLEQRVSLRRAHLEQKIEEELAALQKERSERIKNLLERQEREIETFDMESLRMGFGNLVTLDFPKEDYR
Particulars: at 1 µM.

Assay [4] addresses T2, Serine/threonine-protein kinase TAO3 (Homo sapiens). Particulars: at 10 µM.
For assay [5], the target named is T3, Serine/threonine-protein kinase TBK1 (Homo sapiens) (UniProt Q9UHD2).
T3 sequence (whole entry): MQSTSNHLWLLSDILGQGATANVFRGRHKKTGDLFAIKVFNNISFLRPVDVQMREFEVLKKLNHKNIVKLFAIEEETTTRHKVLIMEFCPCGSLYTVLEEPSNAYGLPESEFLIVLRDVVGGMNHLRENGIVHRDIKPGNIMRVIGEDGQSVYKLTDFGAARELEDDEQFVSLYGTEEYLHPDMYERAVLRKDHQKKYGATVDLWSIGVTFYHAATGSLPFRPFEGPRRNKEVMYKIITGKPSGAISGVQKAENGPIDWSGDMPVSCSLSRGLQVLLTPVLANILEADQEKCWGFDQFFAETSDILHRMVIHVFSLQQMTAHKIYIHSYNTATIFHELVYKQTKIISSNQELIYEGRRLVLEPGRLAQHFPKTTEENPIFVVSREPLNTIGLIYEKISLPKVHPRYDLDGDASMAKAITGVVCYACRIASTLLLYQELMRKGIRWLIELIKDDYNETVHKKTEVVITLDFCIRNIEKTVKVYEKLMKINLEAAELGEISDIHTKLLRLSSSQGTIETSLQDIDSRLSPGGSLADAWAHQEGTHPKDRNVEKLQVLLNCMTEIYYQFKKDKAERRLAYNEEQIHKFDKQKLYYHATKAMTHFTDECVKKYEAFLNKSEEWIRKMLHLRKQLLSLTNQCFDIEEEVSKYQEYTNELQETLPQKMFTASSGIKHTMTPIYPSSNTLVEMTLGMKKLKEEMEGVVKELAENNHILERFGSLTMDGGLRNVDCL
Particulars: at 1 µM.

Assay [6] has as its target T3, Serine/threonine-protein kinase TBK1 (Homo sapiens). The note with it: at 10 µM.
The target of assay [7] is T4, TGF-beta receptor type-1 (Homo sapiens) (UniProt P36897).
T4 sequence (whole entry): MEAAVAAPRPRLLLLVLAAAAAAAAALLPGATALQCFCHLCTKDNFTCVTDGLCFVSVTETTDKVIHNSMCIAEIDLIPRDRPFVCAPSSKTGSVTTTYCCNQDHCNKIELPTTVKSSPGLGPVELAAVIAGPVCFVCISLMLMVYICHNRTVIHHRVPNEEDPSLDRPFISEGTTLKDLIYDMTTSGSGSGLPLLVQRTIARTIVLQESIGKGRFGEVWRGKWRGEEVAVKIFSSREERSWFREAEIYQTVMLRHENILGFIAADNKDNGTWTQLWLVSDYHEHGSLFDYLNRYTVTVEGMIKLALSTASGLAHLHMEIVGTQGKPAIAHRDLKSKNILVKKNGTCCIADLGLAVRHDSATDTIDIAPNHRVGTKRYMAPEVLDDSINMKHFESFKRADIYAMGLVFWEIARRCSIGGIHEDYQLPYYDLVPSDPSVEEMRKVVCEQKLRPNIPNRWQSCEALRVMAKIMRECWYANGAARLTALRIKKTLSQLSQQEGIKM
The note with it: at 1 µM.

The target in assay [8] is T4, TGF-beta receptor type-1 (Homo sapiens). Particulars: at 10 µM.
The target in assay [9] is Insulin-like growth factor 1 receptor (Homo sapiens) (UniProt P08069). The note with it: at 1 µM.
Chain of Insulin-like growth factor 1 receptor (Homo sapiens) (P08069 31-736 limits assumed): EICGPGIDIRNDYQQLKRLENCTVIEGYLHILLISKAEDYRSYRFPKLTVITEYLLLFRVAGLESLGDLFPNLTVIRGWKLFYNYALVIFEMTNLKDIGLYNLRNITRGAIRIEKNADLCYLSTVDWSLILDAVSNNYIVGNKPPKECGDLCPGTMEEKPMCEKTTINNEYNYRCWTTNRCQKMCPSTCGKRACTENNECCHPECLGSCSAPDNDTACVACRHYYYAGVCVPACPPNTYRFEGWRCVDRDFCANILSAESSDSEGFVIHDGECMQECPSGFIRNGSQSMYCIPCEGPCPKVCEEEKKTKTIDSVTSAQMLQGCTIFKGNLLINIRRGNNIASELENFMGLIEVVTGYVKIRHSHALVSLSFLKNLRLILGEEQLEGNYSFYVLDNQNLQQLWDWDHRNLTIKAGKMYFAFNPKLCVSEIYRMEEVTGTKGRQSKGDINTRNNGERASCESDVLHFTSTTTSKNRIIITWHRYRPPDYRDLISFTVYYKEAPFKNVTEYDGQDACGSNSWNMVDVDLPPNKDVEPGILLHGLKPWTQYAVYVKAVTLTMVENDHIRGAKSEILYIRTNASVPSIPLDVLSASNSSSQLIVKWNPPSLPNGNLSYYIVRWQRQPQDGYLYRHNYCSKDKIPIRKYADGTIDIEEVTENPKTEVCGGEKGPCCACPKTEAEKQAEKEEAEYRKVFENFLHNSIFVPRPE
Chain of Insulin-like growth factor 1 receptor (Homo sapiens) (P08069 741-1367 limits assumed): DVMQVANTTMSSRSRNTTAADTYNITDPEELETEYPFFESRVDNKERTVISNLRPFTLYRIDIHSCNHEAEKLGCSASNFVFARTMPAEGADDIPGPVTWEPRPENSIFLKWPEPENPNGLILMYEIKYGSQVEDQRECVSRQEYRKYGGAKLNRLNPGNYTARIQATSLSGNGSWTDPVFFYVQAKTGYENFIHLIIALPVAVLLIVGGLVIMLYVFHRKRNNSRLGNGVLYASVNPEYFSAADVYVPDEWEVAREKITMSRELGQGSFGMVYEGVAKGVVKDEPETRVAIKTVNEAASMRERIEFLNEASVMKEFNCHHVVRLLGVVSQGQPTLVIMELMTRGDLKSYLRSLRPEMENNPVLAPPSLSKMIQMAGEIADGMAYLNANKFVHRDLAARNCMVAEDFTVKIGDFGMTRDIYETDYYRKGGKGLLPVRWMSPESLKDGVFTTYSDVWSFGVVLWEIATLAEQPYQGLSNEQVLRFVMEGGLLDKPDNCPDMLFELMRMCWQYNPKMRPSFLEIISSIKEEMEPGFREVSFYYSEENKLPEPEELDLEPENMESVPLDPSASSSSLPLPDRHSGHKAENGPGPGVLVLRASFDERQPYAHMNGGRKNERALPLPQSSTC
Assay [10] has the same target. Particulars: at 10 µM.
For assay [11], the target named is T5, Inhibitor of nuclear factor kappa-B kinase subunit alpha (Homo sapiens) (UniProt O15111).
T5 sequence (whole entry): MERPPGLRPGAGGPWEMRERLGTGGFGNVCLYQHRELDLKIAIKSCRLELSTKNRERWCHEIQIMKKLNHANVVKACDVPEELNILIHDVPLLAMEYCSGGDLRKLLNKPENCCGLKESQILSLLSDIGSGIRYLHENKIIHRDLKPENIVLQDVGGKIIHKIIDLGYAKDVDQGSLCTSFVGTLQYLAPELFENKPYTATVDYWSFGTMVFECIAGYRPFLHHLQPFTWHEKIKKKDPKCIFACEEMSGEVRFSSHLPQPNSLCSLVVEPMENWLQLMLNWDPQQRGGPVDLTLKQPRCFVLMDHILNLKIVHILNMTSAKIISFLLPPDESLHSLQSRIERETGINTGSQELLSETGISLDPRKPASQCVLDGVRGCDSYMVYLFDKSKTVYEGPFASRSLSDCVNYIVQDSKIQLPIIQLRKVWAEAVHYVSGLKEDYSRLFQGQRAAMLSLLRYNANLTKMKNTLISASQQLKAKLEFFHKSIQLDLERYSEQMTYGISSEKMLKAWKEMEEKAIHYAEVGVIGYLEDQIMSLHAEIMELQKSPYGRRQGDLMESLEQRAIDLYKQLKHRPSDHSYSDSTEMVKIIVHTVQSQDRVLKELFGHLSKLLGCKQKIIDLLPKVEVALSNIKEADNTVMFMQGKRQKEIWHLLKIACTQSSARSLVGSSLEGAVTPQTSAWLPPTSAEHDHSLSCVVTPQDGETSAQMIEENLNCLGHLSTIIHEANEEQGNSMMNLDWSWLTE
The note with it: at 1 µM.

The target of assay [12] is T5, Inhibitor of nuclear factor kappa-B kinase subunit alpha (Homo sapiens). Particulars: at 10 µM.
The target in assay [13] is T6, Inhibitor of nuclear factor kappa-B kinase subunit beta (Homo sapiens) (UniProt O14920).
T6 sequence (whole entry): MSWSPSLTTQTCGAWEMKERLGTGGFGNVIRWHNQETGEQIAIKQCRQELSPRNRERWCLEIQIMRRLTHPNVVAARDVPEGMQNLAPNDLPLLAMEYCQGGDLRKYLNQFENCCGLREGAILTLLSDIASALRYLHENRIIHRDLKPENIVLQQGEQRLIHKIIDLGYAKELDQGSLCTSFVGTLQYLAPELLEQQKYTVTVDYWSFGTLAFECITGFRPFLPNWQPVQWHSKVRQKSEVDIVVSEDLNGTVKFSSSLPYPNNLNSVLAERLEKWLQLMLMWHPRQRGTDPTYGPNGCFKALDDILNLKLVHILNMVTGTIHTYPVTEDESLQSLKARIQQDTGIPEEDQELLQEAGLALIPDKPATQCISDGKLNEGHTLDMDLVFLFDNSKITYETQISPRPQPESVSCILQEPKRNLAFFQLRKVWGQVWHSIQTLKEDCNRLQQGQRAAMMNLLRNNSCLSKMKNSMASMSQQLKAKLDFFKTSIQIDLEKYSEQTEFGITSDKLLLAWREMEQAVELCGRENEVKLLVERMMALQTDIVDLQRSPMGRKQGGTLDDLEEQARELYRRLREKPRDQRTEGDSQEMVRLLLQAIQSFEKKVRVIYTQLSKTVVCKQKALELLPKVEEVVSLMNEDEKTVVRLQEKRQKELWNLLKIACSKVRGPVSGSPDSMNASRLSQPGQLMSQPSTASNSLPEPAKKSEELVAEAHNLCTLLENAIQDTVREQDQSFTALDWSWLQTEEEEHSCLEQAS
Particulars: at 1 µM.

Assay [14] concerns the target T6, Inhibitor of nuclear factor kappa-B kinase subunit beta (Homo sapiens). The note with it: at 10 µM.
The target of assay [15] is Insulin receptor (Homo sapiens) (UniProt P06213). Particulars: at 1 µM.
Chain of Insulin receptor (Homo sapiens) (P06213 28-758 limits assumed): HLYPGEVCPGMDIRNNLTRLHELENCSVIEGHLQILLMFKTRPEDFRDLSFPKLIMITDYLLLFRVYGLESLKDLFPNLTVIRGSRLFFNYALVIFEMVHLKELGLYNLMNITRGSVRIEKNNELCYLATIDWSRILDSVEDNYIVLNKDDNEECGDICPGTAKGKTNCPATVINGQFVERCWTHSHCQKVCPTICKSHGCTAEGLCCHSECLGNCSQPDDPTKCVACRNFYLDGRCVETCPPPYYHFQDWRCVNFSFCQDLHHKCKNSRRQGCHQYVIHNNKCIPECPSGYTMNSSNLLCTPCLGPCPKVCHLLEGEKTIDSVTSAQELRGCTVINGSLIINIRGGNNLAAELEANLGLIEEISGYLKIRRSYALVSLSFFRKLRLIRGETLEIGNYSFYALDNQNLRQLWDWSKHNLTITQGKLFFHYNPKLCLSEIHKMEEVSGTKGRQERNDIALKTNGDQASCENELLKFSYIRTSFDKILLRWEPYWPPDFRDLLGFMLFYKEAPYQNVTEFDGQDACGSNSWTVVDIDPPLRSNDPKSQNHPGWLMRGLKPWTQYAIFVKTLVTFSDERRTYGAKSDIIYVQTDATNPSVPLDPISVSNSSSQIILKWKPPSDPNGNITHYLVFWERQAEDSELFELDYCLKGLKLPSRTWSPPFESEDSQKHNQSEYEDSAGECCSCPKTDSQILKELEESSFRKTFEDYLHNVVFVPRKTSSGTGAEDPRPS
Chain of Insulin receptor (Homo sapiens) (P06213 763-1382 limits assumed): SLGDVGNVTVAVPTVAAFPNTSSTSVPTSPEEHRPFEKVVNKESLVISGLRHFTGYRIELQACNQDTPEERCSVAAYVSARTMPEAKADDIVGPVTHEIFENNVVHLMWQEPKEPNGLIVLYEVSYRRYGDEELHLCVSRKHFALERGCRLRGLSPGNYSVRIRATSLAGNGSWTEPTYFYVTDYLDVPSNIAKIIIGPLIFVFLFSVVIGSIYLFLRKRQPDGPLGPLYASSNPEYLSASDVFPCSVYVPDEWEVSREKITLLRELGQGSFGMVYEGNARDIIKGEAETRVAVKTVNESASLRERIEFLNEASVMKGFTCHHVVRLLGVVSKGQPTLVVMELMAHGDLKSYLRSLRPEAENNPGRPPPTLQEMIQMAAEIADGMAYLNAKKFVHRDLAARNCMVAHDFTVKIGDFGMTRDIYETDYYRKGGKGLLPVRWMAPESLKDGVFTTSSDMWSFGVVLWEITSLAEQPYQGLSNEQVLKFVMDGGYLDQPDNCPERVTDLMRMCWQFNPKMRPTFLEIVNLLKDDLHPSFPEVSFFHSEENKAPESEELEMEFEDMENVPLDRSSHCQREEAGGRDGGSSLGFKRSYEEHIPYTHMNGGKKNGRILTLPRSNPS
The target is the same in assay [16]. Particulars: at 10 µM.
For assay [17] the target is unchanged. Particulars: at 1 µM. The source holds these as a separate data set.
The target is the same in assay [18]. Particulars: at 10 µM. The source holds these as a separate data set.
In assay [19] the target is Interleukin-1 receptor-associated kinase 1 (Homo sapiens) (UniProt P51617). Particulars: at 1 µM.
Chain of Interleukin-1 receptor-associated kinase 1 (Homo sapiens) (P51617 whole entry, looked up): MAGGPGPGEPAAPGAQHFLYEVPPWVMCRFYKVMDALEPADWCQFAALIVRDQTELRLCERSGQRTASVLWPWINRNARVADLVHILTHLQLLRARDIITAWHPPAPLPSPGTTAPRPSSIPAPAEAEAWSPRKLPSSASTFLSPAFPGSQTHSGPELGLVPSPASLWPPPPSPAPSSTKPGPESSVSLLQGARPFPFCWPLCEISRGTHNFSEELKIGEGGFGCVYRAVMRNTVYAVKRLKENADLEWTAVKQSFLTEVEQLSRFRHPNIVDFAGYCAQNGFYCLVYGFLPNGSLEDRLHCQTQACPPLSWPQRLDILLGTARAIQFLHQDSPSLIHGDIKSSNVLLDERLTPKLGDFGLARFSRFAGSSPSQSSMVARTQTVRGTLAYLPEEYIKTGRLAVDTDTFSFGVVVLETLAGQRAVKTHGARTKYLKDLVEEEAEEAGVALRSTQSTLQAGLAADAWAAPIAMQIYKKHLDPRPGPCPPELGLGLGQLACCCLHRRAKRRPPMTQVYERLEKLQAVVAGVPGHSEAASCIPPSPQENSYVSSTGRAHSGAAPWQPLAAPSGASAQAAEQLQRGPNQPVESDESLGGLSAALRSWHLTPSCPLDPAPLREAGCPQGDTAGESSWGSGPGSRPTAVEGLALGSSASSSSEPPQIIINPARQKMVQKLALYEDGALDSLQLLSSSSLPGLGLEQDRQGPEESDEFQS
Assay [20] shares this target. The note with it: at 10 µM.

Broadly, the residual activity is the signal under treatment as a percentage of the control signal. Consider `O=[N+]([O-])/C=C/c1ccc2c(c1)OCO2`, for which the residual activity is 107% in [1]; 81% in [2]; 90% in assay [3]; 100% in assay [4]; 87% in assay [5]; 81% in assay [6]. The residual activity in assay [7] was 90%; in assay [8], 101%; in assay [9] it was 103%; in assay [10], 91%; in assay [11], 91%; in [12], 94%. Further, the residual activity came to 98% in [13]; 95% in [14]; 117% in assay [15]; 85% in assay [16]; 96% in assay [17]; 102% in assay [18]. Moreover, the residual activity in [19] was 95%; in assay [20], 83%.

Turning to `CC(C)(C)c1cc(C=C(C#N)C#N)cc(Br)c1O`, the residual activity in assay [1] came to 113%; in assay [2] it was 103%; in [3], 101%; in assay [4] it was 97%; in assay [5] it was 103%; in assay [7], 97%. In addition, the residual activity in assay [8] came out at 97%; in assay [9] it was 105%; in assay [10], 104%; in assay [11], 101%; in assay [12], 99%; in [13], 98%. The residual activity amounted to 99% in assay [14]; 122% in assay [15]; 108% in assay [16]; 109% in assay [17]; 105% in [18]; 117% in assay [19]. In addition, in [20], the residual activity came to 107%.
